This is a sample that favours compounds with a hit; in the whole collection about 3.7% have one here.
Mtb bLac sens: beta-lactam sensitization of Mtb H37Rv | hit rate 0.27% among 330,000 | inhibition, % at 25 µM | M. tuberculosis H37Rv growth with meropenem, percent inhibition; call rule not given here;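 further: growth measured after seven days incubation then overnight dye step; 0% = bacteria only wells and 100% = bacteria with antibiotic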
GDH-TPI counter-1: inhibits GDH-TPI coupling enzymes, artifact for Mtb FBA screen | GDH-TPI coupled enzyme counterscreen, NADH absorbance | inhibition, % at 4.8 µM | hit rate 1.2% among 360,000 | AID 588335; in the data active means inhibition above about 30%;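 further: 0% = DMSO wells and 100% = wells lacking the enzyme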
Mtb UGM inh: Mtb UDP-galactopyranose mutase inhibition | purified UGM, fluorescence polarization probe displacement | AID 504406 | hit rate 0.06% among 320,000 | inhibition, % at 10 µM; in the data active means inhibition above about 10%, passing the limit was not always enough
Mtb FBA inh: inhibitors of M. tuberculosis fructose-bisphosphate aldolase | P9WQA3 | purified M. tuberculosis FBA, fluorescence read-out | inhibition, % at 1 µM | hit rate 2.3% among 360,000 | AID 588726;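 further: 0% = vehicle and 100% = reference inhibitor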
FadD28 FP inh: M. tuberculosis FadD28 bisubstrate binding inhibition | inhibition, % at 12.5 µM | FadD28 bisubstrate probe binding, fluorescence polarization | hit rate 0.22% among 360,000 | AID 588549; in the data active means inhibition above about 8.5%, passing the limit was not always enough
Rv3671c inh: Rv3671c (M. tuberculosis) protease inhibition | P9WHR9 | inhibition, % at 5.96 µM | hit rate 0.048% among 320,000 | AID 2606; in the data active means inhibition above about 38%;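 further: extracellular domain of Rv3671c used as enzyme; 0% = enzyme with DMSO and 100% = no enzyme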
Target sequence (P9WHR9 whole entry, looked up, the tested form may be a part): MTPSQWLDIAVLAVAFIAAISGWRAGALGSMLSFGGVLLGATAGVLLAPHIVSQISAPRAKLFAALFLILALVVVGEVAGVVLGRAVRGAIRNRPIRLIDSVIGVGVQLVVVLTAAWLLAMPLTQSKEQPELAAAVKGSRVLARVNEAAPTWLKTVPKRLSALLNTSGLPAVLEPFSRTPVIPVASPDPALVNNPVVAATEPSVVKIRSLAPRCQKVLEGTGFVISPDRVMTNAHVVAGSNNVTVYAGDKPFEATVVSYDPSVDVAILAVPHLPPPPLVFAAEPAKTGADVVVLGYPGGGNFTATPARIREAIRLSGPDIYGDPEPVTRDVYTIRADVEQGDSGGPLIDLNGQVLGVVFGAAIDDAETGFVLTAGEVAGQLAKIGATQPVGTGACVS
Mtb FBA inh conf: confirmation of M. tuberculosis fructose-bisphosphate aldolase inhibitors; shares compounds with Mtb FBA inh; purified M. tuberculosis FBA, fluorescence read-out; inhibition, % at 1 µM; hit rate 78% among 5,600;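 further: 0% = vehicle wells and 100% = reference inhibitor wells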
GDH-TPI counter-2: GDH-TPI inhibition counter-screen for FBA inhibitors. shares compounds with Mtb FBA inh. GDH-TPI coupled enzyme counterscreen, fluorescence. inhibition, % at 1 µM. hit rate 81% among 5,600. AID 652141; in the data active means inhibition above about 10%
Starred values were filed as active, the others as inactive; / = not tested or not shown; + = active, no number. Unless noted, no stated cut-off is given here; in the data, active means inhibition above about 27%; inactive means the rest.

SMILES	Mtb bLac sens	GDH-TPI counter-1	Mtb UGM inh	Mtb FBA inh	FadD28 FP inh	Rv3671c inh	Mtb FBA inh conf	GDH-TPI counter-2
CC(C)(C)NC(=O)CSc1nc(N)cc(=O)[nH]1	-1.6	1.3	1.7	0.3	0.7	-7.0	/	/
O=C(NCc1ccco1)C1CCN(c2ccc(N3CCOCC3)nn2)CC1	-1.4	0.5	0.7	27.2*	0.7	8.4	-2.5	-2.8
CCOC(=O)C1CCN(C(=O)Nc2ccc3nccnc3c2)CC1	-10.4	19.5	3.8	36.9*	-4.3	0.6	56.8*	37.5*
Cc1cc(C)cc(CC(=O)N2CCC2(C)C(=O)NS(=O)(=O)Cc2ccccc2)c1 (stereo unspecified)	/	-0.9	/	-3.6	-4.5	/	/	/
Cc1cc(OCC(=O)N2CCC(C(=O)O)CC2)c2c3c(c(=O)oc2c1)CCC3	-3.9	15.7	2.8	97.7*	-1.8	-10.7	166.3*	133.2*
O=C(NCc1ccco1)c1cc2nc(-c3cccs3)cc(C(F)(F)F)n2n1	6.7	20.8	-0.2	37.0*	-0.6	-6.2	2.7	-1.3
O=C(Nc1nnc(-c2ccc(F)cc2)o1)c1ccc(S(=O)(=O)N2CCOCC2)cc1	81.7	8.6	0.7	-1.4	0.7	2.4	/	/
NC(Cc1cc(O)c(O)cc1O)C(=O)O (stereo unspecified)	-1.0	/	1.5	/	/	30.3	/	/
NS(=O)(=O)c1ccc(CCNC(=O)c2cc(-c3ccco3)nc3ccccc23)cc1	6.3	18.6	-0.2	77.1*	-2.6	-1.9	75.1*	72.8*
COc1cc(C2(c3ccc(O)c(OC)c3)C(=O)Nc3c(C)cc(Br)cc32)ccc1O	-4.9	-1.5	1.0	-0.9	-3.2	6.0	/	/
O=C1OCc2nc3cc4c(cc3c(-c3ccc(F)cc3)c21)OCO4	8.3	13.3	-2.2	72.8*	/	-3.3	101.4*	86.4*
NS(=O)(=O)c1cc(C(=O)Nc2ccc3c(c2)CCC3)ccc1Cl	0.7	-3.3	1.0	-0.7	-1.5	-4.4	/	/
CC(C)NC(=S)N(C)C1(c2ccccc2Cl)CCCCC1=O (stereo unspecified)	-0.2	-4.8	-6.9	0.4	-6.5	-19.0	/	/
Cc1ccc2cc3cc(C(=O)NCCCN4CCCCCC4)oc3nc2c1	-1.2	25.3	-0.5	74.5*	-6.6	-4.2	96.6*	46.8*
NS(=O)(=O)c1ccc(CCNC(=O)c2ccc3c(c2)N(Cc2ccccc2)CCS3)cc1	-0.7	10.1	2.5	67.9*	1.3	-5.3	1.8	-3.9
Cc1ccc(-c2nc3ncccc3o2)cc1NC(=S)NC(=O)c1ccco1	2.6	-0.4	-0.9	1.6	-2.6	-13.2	/	/
Cc1cc(O)c2c(C)c(CC(=O)N3C[C@H]4C[C@@H](C3)c3cccc(=O)n3C4)c(=O)oc2c1	3.0	9.8	1.2	1.6	-3.4	-4.0	/	/
O=c1[nH]c2cc3c(cc2cc1C(c1nnnn1CC1CCCO1)N1CCCC1)OCO3 (stereo unspecified)	-4.5	21.4	0.7	29.4*	1.3	-0.9	+	+
CN1CCc2c(sc3nc(NCCO)n(-c4cccc(Cl)c4)c(=O)c23)C1	-6.9	22.8	1.6	70.6*	-2.8	-1.5	108.6*	87.6*
O=c1[nH]c2cc3c(cc2cc1CN(CCN1CCOCC1)C(=S)NCC1CCCO1)OCO3 (stereo unspecified)	13.4	16.1	2.5	34.4*	-1.9	2.5	124.4*	125.0*
CCCCC(=O)Nc1c(-c2ccc(OC)c(OC)c2)c(=O)c2ccccc2n1C	-1.0	6.9	3.1	0.0	/	1.7	/	/
COc1cccc(CNC(=O)c2cc(C3CC3)nc3c2cnn3C(C)C)c1	9.6	4.0	-1.4	9.6	-5.3	-4.5	/	/
CCOC(=O)Cc1csc(NC(=O)c2ccc(Br)o2)n1	-1.7	10.8	0.6	-11.5	-4.2	-1.9	/	/
Cn1c(=O)n(Cc2ccccc2)c(=O)c2c1nc1n2CCCN1C1CCCCC1	99.8	10.8	-1.1	3.3	-0.6	1.7	/	/
c1ccc(C2=NN(c3ccccc3)CC2)cc1	-5.3	24.7	-1.5	48.5*	-0.4	2.5	-1.7	-5.1
SMILES	Mtb bLac sens	GDH-TPI counter-1	Mtb UGM inh	Mtb FBA inh	FadD28 FP inh	Rv3671c inh	Mtb FBA inh conf	GDH-TPI counter-2
Cc1c(C)c2ccc(OCC(=O)N3CC[C@@]4(O)CCCC[C@H]4C3)c(C)c2oc1=O	-9.2	3.9	3.3	36.2*	-1.1	2.7	104.2*	92.2*
COc1ccc(NC(=O)CN(C)C(=O)c2ccc(S(=O)(=O)Nc3ccccc3F)cc2)cc1	-8.1	0.7	-2.9	-0.5	-0.6	-2.1	/	/
CCCc1cc(=O)oc2cc(C)cc(OCC(=O)N3CCC(C(N)=O)CC3)c12	-4.3	18.6	1.6	39.1*	-2.3	1.9	85.5*	80.9*
COc1ccccc1CNCc1ccc(OC)c2ccccc12	1.9	-5.6	-1.8	1.9	-3.7	8.5	/	/
Cc1ccc(-c2nc3cc(Cl)ccc3o2)cc1	5.8	8.1	-1.4	1.9	0.0	5.3	/	/
COC(=O)c1ccc(C(=O)OC)c(NC(=S)N2CCN(C)CC2)c1	-1.3	8.5	0.3	33.4*	-1.4	7.1	198.4*	174.2*
O=[N+]([O-])c1ccc(S(=O)(=O)c2cccc(C(F)(F)F)c2)nc1	100.3	2.1	1.7	3.3	-2.4	6.1	/	/
CCC(=O)Nc1cccc(-c2nc3ccc(C)cc3o2)c1	13.9	4.3	2.0	31.7*	0.1	-4.1	114.8*	99.0*
Cc1c(C)c2ccc(OCC(=O)N3C[C@H]4C[C@@H](C3)c3cccc(=O)n3C4)cc2oc1=O	-1.0	22.6	1.5	59.9*	0.0	-7.0	-8.1	-5.6
CC(OC(=O)CCOc1ccccc1)C(=O)Nc1ccc(Cl)cn1 (stereo unspecified)	-4.2	8.8	1.3	6.7	-0.9	6.5	/	/
Cc1ccccc1OCC(=O)OCC(=O)NCCc1ccccc1	-1.3	11.8	3.1	1.7	-2.1	-13.8	/	/
COc1ccc2oc(C(=O)NC3(C)CCS(=O)(=O)C3)c(C)c2c1 (stereo unspecified)	-9.9	12.0	2.5	39.5*	-0.1	-2.8	+	+
CCOC(=O)c1c(NC(=O)COC(=O)c2cccc([N+](=O)[O-])c2)sc(C(=O)N(C)C)c1C	/	3.5	/	-1.6	-2.8	/	/	/
CC1=Nc2ccc(C)c3nc(C)cc(c23)N1c1ccc(C)cc1	9.5	-6.6	-1.2	30.1*	2.9	3.7	60.2*	38.4*
N#Cc1ccc(-c2ccc(OCC(=O)NCC(=O)Nc3ccc(F)c(F)c3F)cc2)cc1	2.8	11.3	-0.1	30.0*	0.4	-66.8	+	+
Cc1ccc(S(=O)(=O)Nc2ccccc2C(=O)Nc2ccc(S(=O)(=O)Nc3nccc(C)n3)cc2)cc1	0.1	8.6	0.3	66.2*	-2.5	-6.1	35.0*	20.2*
Cc1cc(NC(=O)CCC(=O)N(c2ccccc2)C(C(=O)NC2CCCC2)c2ccccc2)no1 (stereo unspecified)	-4.8	-5.8	0.9	5.8	-2.8	1.0	/	/
CCC(=O)Nc1nnc(/C=C/c2ccccc2)s1	4.4	31.0*	-2.6	32.7*	-1.9	-1.8	123.8*	103.2*
